# PubChem BioAssay (NCATS)
# Records with an inconclusive call do not appear. Entries that show only a call come without a potency. Values without a mark were called inactive. Activity calls are given as the source filed them. The call rests on the fitted dose curve; in most records, active means well fitted curve in the direction sought with a large enough effect; inconclusive means small, poorly fitted or top-dose-only effect, or another doubt; inactive means no such curve, though single readings can be large; an effect the other way counts as inactive or inconclusive. Square brackets hold non-standard residues; d marks the D form. Peptide text beside a SMILES is read from it. * marks the point of attachment. pGlu = O=C1CC[C@@H](C(=O)O)N1; Thz = O=C(O)[C@@H]1CSCN1; PhAc = O=C(Cc1ccccc1)*
# Molecular target: Cellular tumor antigen p53 (Homo sapiens) (UniProt P04637)
# Sequence (P04637 whole entry, looked up): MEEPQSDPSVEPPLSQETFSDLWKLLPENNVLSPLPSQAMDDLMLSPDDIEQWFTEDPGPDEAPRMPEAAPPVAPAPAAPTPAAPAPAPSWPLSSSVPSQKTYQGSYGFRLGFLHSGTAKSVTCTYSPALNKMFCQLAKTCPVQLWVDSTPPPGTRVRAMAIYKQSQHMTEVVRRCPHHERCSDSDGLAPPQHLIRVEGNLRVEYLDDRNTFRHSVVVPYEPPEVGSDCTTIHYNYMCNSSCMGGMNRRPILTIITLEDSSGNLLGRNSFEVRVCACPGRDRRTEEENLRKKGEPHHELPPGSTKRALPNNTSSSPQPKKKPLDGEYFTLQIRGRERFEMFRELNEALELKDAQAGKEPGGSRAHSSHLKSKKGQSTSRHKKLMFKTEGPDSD
# Assay: Primary qHTS for small molecule compounds that upregulate eGFP-tagged delta133p53alpha (in N-terminal) cells. (AID 2060322);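 further: cells pre-induced with doxycycline then dosed without doxycycline; nearly all actives have a fitted effect of over 75% in size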
# Details: NCI-H358 eGFP-delta133p53alpha fluorescence, 24 h; activation: active compounds read high
# How it was run: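 NCI-H358 cells pre-induced 24 h with 10 ng/ml doxycycline for eGFP-delta133p53alpha, plated dox-free and exposed 24 h at 37C to titrated compounds. Fixed, Hoechst-stained; gated GFP peak intensity by laser scanning cytometry, normalized to DMSO (0%) and 57.5 uM 5-azacytidine (100%).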
row,Compound,activation
1,COc1ccccc1-n1c(SCC(=O)Nc2nc3ccc(C)cc3s2)nc2c(c1=O)SCC2,-11.9%
2,CC1=C(/C=C/C(C)=C\C=C\C(C)=C/C(=O)O)C(C)(C)CCC1,11.5%
3,O=C1CC[C@@H](C(=O)N2CSC[C@H]2C(=O)O)N1 ([pGlu]-[Thz]-OH),1.43%
4,C=CCCN1CCC2(CC1)CN(C(=O)c1c(F)cccc1F)c1ccc(Cl)cc12,8.11%
5,COc1cc(Nc2nc3c(s2)CCCC3c2ccccc2)ccc1-n1cnc(C)c1 (stereo not given),-18.6%

# Molecular target: Aldehyde dehydrogenase, mitochondrial (Homo sapiens) (UniProt P05091)
# Assay: qHTS for Inhibitors of the Aldehyde Dehydrogenase Family (ALDH2) Primary screen (AID 2061308); further: nearly all actives have a fitted effect of over 55% in size
# Details: ALDH2 enzyme inhibition qHTS, 1536-well; series mostly up to 56 µM
Compound,Potency,"activity change, negative = inhibition"
C[C@@H]1C(=O)O[C@H]2[C@@H](O)C34[C@H]5C[C@@H](C(C)(C)C)C36[C@@H](OC(=O)[C@@H]6O)O[C@@]4(C(=O)O5)[C@@]12O (stereo not given in full),inactive,–
CNC(=O)O[C@H]1COc2ccc(N3CCN(C4COC4)CC3)cc2[C@@H]1NC(=O)c1ccc(F)cc1,inactive,–
CC(C)NCC(C(=O)N1CCN(c2ncnc3c2C(C)CC3O)CC1)c1ccc(Cl)cc1 (stereo not given),inactive,–
Cc1ccc(N2CCN(CCC3NC(=O)c4ccccc43)CC2)cc1C (stereo not given),inactive,–
CCN1CCN(Cc2ccc(NC(=O)c3ccc(C)c(Oc4ncnc5[nH]c(C)cc45)c3)cc2C(F)(F)F)CC1,inactive,–
O=c1cc(N2CCOCC2)nc2c3ccccc3ccn12,inactive,–
CC(C)(F)CC(NC(c1ccc(-c2ccc(S(C)(=O)=O)cc2)cc1)C(F)(F)F)C(=O)NC1(C#N)CC1 (stereo not given),inactive,–
O=C(CNC(=O)c1cccc(C(F)(F)F)c1)N[C@@H]1CCN(Cc2ccc(Cl)cc2)C1,inactive,–
C[C@@H](NC(=O)c1cc(C(=O)N[C@@H](Cc2ccccc2)[C@H](O)CNC2CC2)cc(N(C)S(C)(=O)=O)c1)c1ccccc1,inactive,–
CCOC(=O)CNC(=O)[C@@H]1CCCN1C(=O)Cc1ccccc1 (PhAc-Pro-Gly-OEt),inactive,–
COc1cc(Br)c(Nc2nc(-c3c(C)nc4ncccn34)cs2)c(Br)c1,inactive,–
Cc1cc(C)nc(NS(=O)(=O)c2ccc(NC(=S)NC(=O)COc3ccc(Br)cc3Cl)cc2)n1,inactive,–
O=C(COc1ccc2ccccc2c1Br)Nc1cccnc1,inactive,–
Nc1nc2c(ncn2[C@@H]2O[C@H](CO)[C@@H](O)[C@H]2O)c(=O)[nH]1,inactive,–
N[C@@H](CC(=O)Nc1ccc(Oc2cc(F)c(F)cc2Br)cc1)C(=O)O,inactive,–
O=C(NCc1ccc(OC(F)(F)F)cc1)C1c2ccccc2C(=O)N1C1CCOCC1 (stereo not given),inactive,–
c1ccc(CN(CC2=NCCN2)c2ccccc2)cc1,inactive,–
O=C(N[C@H](Cc1cscn1)C(=O)N[C@@H](CC1CCCCC1)[C@@H](O)[C@@H](O)C1CC1)c1nc2ccccc2[nH]1,inactive,–
CN(C)CC(c1ccc(O)cc1)C1(O)CCCCC1 (stereo not given),inactive,–
O=C(NCc1ccc(F)cc1)C(=O)c1c[nH]c2ccccc12,inactive,–

Compound,Potency,"activity change, negative = inhibition"
CC(Cc1cc2c(c(C(N)=O)c1)N(CCCO)CC2)NCCOc1ccccc1OCC(F)(F)F (stereo not given),inactive,–
CCn1c2ccccc2c2cc(CNC)ccc21,inactive,–
CCN(CC)C(=O)Nc1ccc(OCC(O)CNC(C)(C)C)c(C(C)=O)c1 (stereo not given),inactive,–
CC1(C)C(=O)C(C)(C)c2cc(C(=O)Nc3ccc(C(=O)O)cc3)ccc21,inactive,–
CC(C)(C)C1CCN(C(=O)n2ncc(C(O)(c3ccccc3)c3ccccc3)n2)CC1,inactive,–
N[C@@H](CC(=O)N1CCn2c(nnc2C(F)(F)F)C1)Cc1[nH]nc2c(F)c(F)ccc12,inactive,–
Cc1[nH]c2ccccc2c1CC(=O)N[C@@H](Cc1ccccc1)C(=O)N(C)c1ccccc1,inactive,–
N[C@@H]1c2cccnc2[C@H](OC(=O)N2CCC(n3c(=O)[nH]c4ncccc43)CC2)CC[C@H]1c1cccc(F)c1F,inactive,–
CC(NCCCc1cccc(C(F)(F)F)c1)c1cccc2ccccc12 (stereo not given),inactive,–
CN(C)S(=O)(=O)c1ccc(NC(=S)N2CCC(C(O)(c3ccccc3)c3ccccc3)CC2)cc1,inactive,–
CC(C)[N+]1(C)C2CCC1CC(OC(=O)C(CO)c1ccccc1)C2 (stereo not given),inactive,–
CCOc1nc2c(N)ncnc2n1CC,inactive,–
O=C(O)c1ccccc1NC(=O)N1CCC(c2ccccc2C(F)(F)F)CC1,inactive,–
CC1(C)[C@H]2C[C@H](C/C=C\CCCC(=O)O)[C@@H](NC(=O)c3csc4ccc(O)cc34)[C@@H]1C2,inactive,–
CCCCc1c(-c2ccc(OC)cc2)[nH]c2nccnc12,inactive,–
COc1ccccc1-n1c(SCC(=O)Nc2nc3ccc(C)cc3s2)nc2c(c1=O)SCC2,inactive,–
CC1=C(/C=C/C(C)=C\C=C\C(C)=C/C(=O)O)C(C)(C)CCC1,inactive,–
O=C1CC[C@@H](C(=O)N2CSC[C@H]2C(=O)O)N1 ([pGlu]-[Thz]-OH),inactive,–
C=CCCN1CCC2(CC1)CN(C(=O)c1c(F)cccc1F)c1ccc(Cl)cc12,inactive,–
COc1cc(Nc2nc3c(s2)CCCC3c2ccccc2)ccc1-n1cnc(C)c1 (stereo not given),–,1.32% [at 11.2 µM]
